PP5 inh = blocks human protein phosphatase 5 activity; P53041; purified PP5c, OMFP substrate fluorescence; inhibition, % at 6.7 µM; actives 0.18% (n = 320,000); AID 1987;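 active = inhibition above the campaign's mean inhibition across all tested compounds plus 3 SD, cut at about 9.5% in these data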;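 note: 0% = DMSO only and 100% = 100 µM cantharidin control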
PAFAH2 FP inh = inhibitors of human PAFAH2 | Q99487 | recombinant PAFAH2, FP-rhodamine activity probe, fluorescence polarization | inhibition, % at 3.39 µM | actives 0.99% (n = 340,000) | AID 492956;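 active = inhibition above the mean over all tested compounds plus 3 SD, cut at about 30% in these data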;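 note: inhibitors block probe labeling of enzyme so polarization drops; 0% = enzyme with DMSO and 100% = wells lacking PAFAH2 protein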
PAFAH1B3 inh = blocks human PAF acetylhydrolase 1B catalytic subunit 3; actives 0.28% (n = 340,000); inhibition, % at 3.39 µM; AID 492972; recombinant PAFAH1B3, FP-rhodamine probe, fluorescence polarization;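 active = inhibition above the screen-wide average of all tested compounds plus 3 SD, cut at about 25% in these data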;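 note: 0% = enzyme with DMSO only and 100% = wells lacking PAFAH1B3 protein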
PP1 counter = PP1-alpha (human) inhibition in PP5 counter-screen. P62136. purified PP1alpha, OMFP fluorescence. inhibition, % at 6.7 µM. actives 0.9% (n = 320,000). AID 2235;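 active = inhibition above the mean inhibition of all tested compounds plus 3 SD, computed separately for each screening campaign, cut at about 15% in these data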
PAFAH1B2 inh = PAFAH1B2 (human) inhibition; P68402; recombinant PAFAH1B2, FP-rhodamine activity probe, fluorescence polarization; inhibition, % at 3.39 µM; actives 1.2% (n = 340,000); AID 492953;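 active = inhibition above the mean of all tested compounds plus 3 SD, cut at about 24% in these data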;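 note: 0% = enzyme with DMSO and 100% = wells lacking PAFAH1B2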
pPAFAH FP inh = inhibitors of human plasma PAF acetylhydrolase (pPAFAH); Q13093; recombinant pPAFAH, FP-rhodamine probe fluorescence polarization; inhibition, % at 3.39 µM; actives 1.5% (n = 330,000); AID 463082;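 active = inhibition above the mean inhibition across the screen plus 3 SD, cut at about 25% in these data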;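 note: inhibitors block binding of the rhodamine activity-based probe so polarization drops; 0% = enzyme with DMSO and 100% = wells lacking pPAFAH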
Target sequence (Q13093 whole entry, looked up): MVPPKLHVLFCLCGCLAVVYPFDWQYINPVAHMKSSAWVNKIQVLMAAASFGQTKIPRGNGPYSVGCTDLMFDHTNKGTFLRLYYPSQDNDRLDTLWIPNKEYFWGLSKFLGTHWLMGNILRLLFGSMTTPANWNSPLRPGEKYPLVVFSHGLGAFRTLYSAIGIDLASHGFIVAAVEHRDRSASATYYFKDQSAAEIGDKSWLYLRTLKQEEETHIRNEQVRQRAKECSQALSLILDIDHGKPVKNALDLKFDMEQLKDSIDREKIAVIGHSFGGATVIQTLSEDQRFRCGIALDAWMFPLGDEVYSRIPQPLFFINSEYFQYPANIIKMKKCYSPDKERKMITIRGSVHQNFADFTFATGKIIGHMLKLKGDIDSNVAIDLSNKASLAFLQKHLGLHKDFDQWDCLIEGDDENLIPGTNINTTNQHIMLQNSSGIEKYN
* marks the source's active call; other numbers are inactive results; nt = no result given. The list is not random: actives were taken first. Their share in the collection is about 3.4%.

SMILES	PP5 inh	PAFAH2 FP inh	PAFAH1B3 inh	PP1 counter	PAFAH1B2 inh	pPAFAH FP inh
Cc1cc(F)ccc1S(=O)(=O)N1CCCOC1CNC(=O)C(=O)NCCc1ccccc1 (stereo not drawn)	3	-19	5	-1	27*	11
Oc1ccc(N2CCN(C(c3cccs3)c3nnnn3CCc3ccccc3)CC2)cc1 (stereo not drawn)	2	0	3	7	19	30*
O=C(O)c1ccc(N/N=C/c2ccc(-c3ccc(Br)cc3)o2)cc1	3	13	8	11	10	27*
COc1ccc2c(-c3ccccc3)cc(SCC(=O)NC(N)=O)nc2c1	0	-6	3	0	2	7
O=C(COC(=O)c1cc(-c2cccs2)nn1-c1ccccc1)Nc1ccc(F)c([N+](=O)[O-])c1	-1	36*	-16	2	-6	25*
COc1cccc(OC)c1C(=O)OCC(=O)NCc1ccco1	1	-2	4	-3	7	2
CCOC(=O)c1ccc(NC(=O)c2cc(F)c(F)cc2Cl)cc1	2	-8	5	0	5	-3
CCOc1ccc(S(=O)(=O)Nc2cc(Sc3ncn[nH]3)c3oc(=O)sc3c2)cc1	1	nt	nt	16*	nt	33*
O=[N+]([O-])c1ccc(Sc2nccn2Cc2ccccc2)c([N+](=O)[O-])c1	-3	-4	1	-5	7	6
O=C(NCCc1ccccc1)/C(=C\c1ccc([N+](=O)[O-])cc1)NC(=O)c1ccco1	2	1	11	-9	5	-3
Cc1ccc(/C(=N\O)c2oc3c(C)c4oc(=O)cc(C)c4cc3c2C)cc1	4	-24	-4	4	-8	-10
CC(=O)c1cccc(NC(=O)C(NC(C)C)c2ccccc2)c1 (stereo not drawn)	-1	-1	11	-1	6	1
Cc1cccc(C)c1NC(=O)CN(C)C(=O)c1cccc(NS(=O)(=O)c2ccccc2)c1	-2	6	-1	-3	2	30*
NS(=O)(=O)c1ccc(CNS(=O)(=O)c2ccc3c(c2)OCCO3)cc1	2	-2	9	-4	3	2
COc1cccc(C2=Nc3cccc4cccc(c34)N2)c1	4	21	17	17*	5	7
O=C(NC(=S)Nc1ccc(N2CCOCC2)cc1)c1cncc(Br)c1	-1	0	3	-2	0	-2
Cc1nc(N2CCCCC2)sc1C(=O)c1ccc(SCCO)c([N+](=O)[O-])c1	2	1	6	1	2	27*
Cc1cc(C(=O)CSc2cccc[n+]2[O-])c(C)n1-c1ccccc1	-2	11	3	0	-3	1
CCN(CC)C(=O)c1sc(N)c(C(=O)OC(C)C)c1C	0	-5	10	-4	-4	0
O=C(CSc1nc2ccccc2c(=O)[nH]1)c1ccc(O)c(O)c1	1	49*	18	1	10	33*
Cc1ccc(S(=O)(=O)NCc2ccc(C(=O)N3CCN(c4ccccn4)CC3)cc2)cc1	5	0	-6	-6	-5	9
Cc1cc(C)cc(NS(=O)(=O)c2csc(C(N)=O)c2)c1	4	-3	2	-3	1	-3
Oc1cccc2ccc(/C=C/c3ccccc3Br)nc12	3	3	0	16*	2	-4
Cc1ccc(N=C2S/C(=C\c3cn(CC(=O)O)c4ccccc34)C(=O)N2C)cc1	2	8	17	11	5	26*
COc1ccc(C2=CC3=C(Br)C(=O)C(C)(OC(=O)c4ccco4)C(=O)C3=CO2)cc1 (stereo not drawn)	-2	20	7	5	10	23
SMILES	PP5 inh	PAFAH2 FP inh	PAFAH1B3 inh	PP1 counter	PAFAH1B2 inh	pPAFAH FP inh
O=C1CC(c2ccc(O)cc2)Oc2cc(O)ccc21 (stereo not drawn)	2	-1	0	-3	-4	4
CCN(CC)CC(=O)NN(Cc1ccccc1)c1ccccc1	2	7	13	0	-1	2
C/C(=N\NC(=O)c1ccc(Br)cc1)C1C(=O)c2ccccc2C1=O	2	16	29*	3	15	25*
N=c1c(S(=O)(=O)c2ccc(Br)cc2)cc2c(=O)n3ccccc3nc2n1Cc1ccco1	2	6	6	8	4	27*
Cc1ccc(NS(=O)(=O)c2ccc(C(=O)N3CCC3)cc2)cc1	-1	2	0	-6	-1	28*
COc1ccc(/C=N/NC(=O)c2cc3c(OC)ccc(OC)c3[nH]2)cc1O	3	5	22	0	29*	24
CCC(C)(C)NC(=O)C(c1ccc(C)o1)N(Cc1cccs1)C(=O)Cn1nnc2ccccc21 (stereo not drawn)	0	5	9	11	5	-4
Cc1cccc(CC(=O)Nc2ccc(C(=O)N3CCCCC3)cc2)c1	1	5	5	0	0	4
Cc1cc(C)cc(Nc2ccc(C(=O)O)cc2N)c1	3	17	12	1	6	18
CC(=O)c1cccc(Nc2nc3ccccc3n3cnnc23)c1	-2	-1	14	2	0	4
CSc1ccc(S(=O)(=O)NCc2ccc(Cl)cc2Cl)cc1	4	1	4	1	29*	-1
Cc1cc(O)cc(O)c1C=NCc1ccco1	0	1	5	0	5	10
Cc1cccc(NC(=O)CSc2ncnc3sc(C)c(C)c23)n1	nt	1	-6	nt	-2	nt
COc1ccc(C(CNC(=O)COc2ccc(Cl)c(C)c2)N2CCCCC2)cc1 (stereo not drawn)	5	-3	7	-4	1	4
CNC(=O)COC(=O)c1ccc(NS(=O)(=O)c2ccc3c(c2)OCCO3)cc1	-2	0	0	-2	0	7
COc1cccc2c1[C@@H]1CN(CCCCn3c(=O)[nH]c4c(sc5ncc(-c6ccccc6)nc54)c3=O)C[C@@H]1CO2	-3	11	6	17*	-3	11
Cc1cccc(NS(=O)(=O)c2ccc(C(=O)N3CC(C)OC(C)C3)cc2)c1C (stereo not drawn)	4	4	9	-2	3	29*
CC(C)C[C@H]1COCCS(=O)(=O)N1Cc1ccc(Cl)c(Cl)c1	5	10	0	4	13	3
COc1cc2[nH]c(=O)n(CCCC(=O)N3CC=C(c4ccccc4)CC3)c(=O)c2cc1OC	-1	-1	12	-2	-3	-11
O=C(NCc1ccccc1)c1ccc(F)c(S(=O)(=O)N2CCOCC2)c1	1	18	11	1	7	-2
CNC(=O)CS(=O)CC(=O)Nc1cc(OCCOC)c(Cl)cc1Cl (stereo not drawn)	1	-1	3	-1	4	30*
O=C(COC(=O)C12CC3CC(CC(Cl)(C3)C1)C2)N1CCCCC1	nt	2	13	nt	29*	-8
Cc1ccc(CNS(=O)(=O)c2ccc3c(c2)OCCO3)cc1	1	6	6	-4	27*	5
O=C(COC(=O)c1ccco1)c1ccc(Cl)cc1	0	13	-2	0	-1	2

Assay outcomes as filed in PubChem.
